Measurements: PubChem BioAssay (NCI)
About 83,000 compounds went through this panel and 20% of them were active in at least one assay; those are over-represented in the sample as a whole.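 Negative percent growth values reflect cell death: -40 means 40% of the cells present at the start died, and -100 means all died.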 Unmarked numbers belong to inactive results. The source made the active and inactive calls. The calls were made as follows: active = growth percent below 10; inactive = the rest.

What was measured:
Experiment in all cases: NCI-60 one-dose screen, 48 h (100 = growth as untreated, 0 = no growth, -100 = all killed)
[1] = system: RPMI-8226 leukemia; conditions: 10 µM unless noted
[2] = system: OVCAR-8 ovarian; conditions: 10 µM unless noted
[3] = system: OVCAR-5 ovarian; conditions: 10 µM unless noted
[4] = system: OVCAR-4 ovarian; conditions: 10 µM unless noted
[5] = system: SK-OV-3 ovarian; conditions: 10 µM unless noted
[6] = system: IGROV1 ovarian; conditions: 10 µM unless noted
[7] = system: OVCAR-3 ovarian; conditions: 10 µM unless noted
[8] = system: HS 578T breast; conditions: 10 µM unless noted
[9] = system: NCI/ADR-RES ovarian; conditions: 10 µM unless noted
[10] = system: T-47D breast; conditions: 10 µM unless noted
[11] = system: BT-549 breast; conditions: 10 µM unless noted
[12] = system: MDA-MB-435 melanoma; conditions: 10 µM unless noted
[13] = system: SW-620 colon; conditions: 10 µM unless noted
[14] = system: MCF7 breast; conditions: 10 µM
[15] = system: HCT-116 colon; conditions: 10 µM unless noted
[16] = system: HCC-2998 colon; conditions: 10 µM unless noted
[17] = system: KM12 colon; conditions: 10 µM unless noted

With `COc1ccc(N)c(-c2cc3c(c4c2[nH]c2ccc(OC)cc24)CCCC3)c1` the growth [1] was 68.5%, the growth [2] was 87.4% and the growth [3] was 95.5%. It also gave a growth [4] of 93.3%, a growth [5] of 77.3% and a growth [6] of 71.1%. It also gave a growth [7] of 86.1%, a growth [8] of 85.9% and a growth [9] of 85.7%. The growth [10] was 62.7%, the growth [11] was 74.6% and the growth [12] was 93.6%. It also gave a growth [13] of 83.3%, a growth [14] of 69.1% and a growth [15] of 58.4%. For the same compound, the growth [16] was 104% and the growth [17] was 80.2%.

With `CCOC(=O)c1cnc2c(C)cccc2c1Nc1ccc(C(C)=O)cc1` the growth [1] was -34.2% (active), the growth [2] was 35% and the growth [3] was 45%. For the same compound, the growth [4] was 16.2%, the growth [5] was 68.2% and the growth [6] was 2.45% (active). The growth [7] was -8.93% (active), the growth [8] was 25.6% and the growth [9] was 25.1%. For the same compound, the growth [10] was -18.4% (active), the growth [11] was 61.5% and the growth [12] was -63.8% (active). The growth [13] was -62.2% (active), the growth [14] was -39.7% (active) and the growth [15] was 1.75% (active). The growth [16] was -91% (active) and the growth [17] was -34.7% (active).

Compound `COc1ccc(-c2nsc3c2NC(=O)CC3c2ccsc2)cc1` (configuration not stated) has a growth [1] of 21.5%, a growth [2] of 30.7% and a growth [3] of 33%. The growth [4] was 31.1%, the growth [5] was -4.77% (active) and the growth [6] was 15.7%. The growth [7] was -39.3% (active), the growth [8] was 32.5% and the growth [9] was 22.2%. For the same compound, the growth [10] was 62.7%, the growth [11] was 12.1% and the growth [12] was -44% (active). It also gave a growth [13] of 28.3%, a growth [14] of 16.7% and a growth [15] of 10.8%. The growth [16] was 31.1% and the growth [17] was 8.01% (active).

In the case of `COc1ccc(/C=C/C(=O)c2ccc3cc(OC)c(OC)cc3c2)cc1OC`, the growth [1] is reported as 4.57% (active), the growth [2] is reported as 11.4% and the growth [3] is reported as 29.6%. For the same compound, the growth [4] was 25.5%, the growth [5] was 63.3% and the growth [6] was 53.8%. The growth [7] was 15.5%, the growth [8] was 77.2% and the growth [9] was 11.5%. The growth [10] was 47.5%, the growth [11] was 33.9% and the growth [12] was 7.45% (active). It also gave a growth [13] of 11.1%, a growth [14] of 25.9% and a growth [15] of 16.9%. It also gave a growth [16] of 48.6% and a growth [17] of 21.5%.

Work on `Cc1ccc2[nH]c(=O)cc(-n3nncc3Cn3c4ccccc4c4ccccc43)c2c1` yielded a growth [1] of 109%, a growth [2] of 94.9% and a growth [3] of 104%. It also gave a growth [4] of 98.7%, a growth [5] of 91.4% and a growth [6] of 103%. For the same compound, the growth [7] was 101%, the growth [8] was 88.4% and the growth [9] was 99.5%. The growth [10] was 106%, the growth [11] was 96.6% and the growth [12] was 100%. It also gave a growth [13] of 97.9%, a growth [14] of 99.5% and a growth [15] of 97.8%. It also gave a growth [16] of 101% and a growth [17] of 103%.

`COc1ccc(C2=NN(/C=C3\SC(=O)NC3=Nc3ccc(F)cc3)C(c3ccc(F)cc3)C2)cc1` (configuration not stated) showed a growth [1] of 88.7%, a growth [2] of 95.3% and a growth [3] of 96.1%. The growth [4] was 101%, the growth [5] was 102% and the growth [6] was 97.9%. For the same compound, the growth [7] was 104%, the growth [8] was 99% and the growth [9] was 103%. For the same compound, the growth [10] was 89.7%, the growth [11] was 98% and the growth [12] was 106%. It also gave a growth [13] of 99.2%, a growth [14] of 94.5% and a growth [15] of 105%. The growth [16] was 101% and the growth [17] was 98.2%.

`CN(C)CCNc1cc(-c2ccccc2)nc2ccccc12` was tested, and the growth [1] was -8.18% (active), the growth [2] was -34.4% (active) and the growth [3] was -39.7% (active). The growth [4] was -25% (active), the growth [5] was 36.4% and the growth [6] was -64% (active). The growth [7] was -92.5% (active), the growth [8] was 11.1% and the growth [9] was -1.85% (active). The growth [10] was -5.18% (active), the growth [11] was -77.8% (active) and the growth [12] was -55.1% (active). The growth [13] was -79.8% (active), the growth [14] was -24.6% (active) and the growth [15] was -71.4% (active). The growth [16] was -81.4% (active) and the growth [17] was -23.8% (active).

With `Cc1nn(-c2nc3ccccc3[nH]2)c2c1C(c1ccc(OCC(N)=O)cc1)CC(=O)N2` (configuration not stated) the growth [1] was 126%, the growth [2] was 107% and the growth [3] was 102%. It also gave a growth [4] of 108%, a growth [5] of 106% and a growth [6] of 109%. For the same compound, the growth [7] was 111%, the growth [8] was 95% and the growth [9] was 109%. For the same compound, the growth [10] was 90.8%, the growth [11] was 105% and the growth [12] was 98.8%. It also gave a growth [13] of 88.7%, a growth [14] of 96% and a growth [15] of 101%. The growth [16] was 122% and the growth [17] was 109%.

`CCOC(=O)C1=C(C)N=c2s/c(=C\c3ccccc3O)c(=O)n2C1c1ccc(OC)c2ccccc12` (configuration not stated) was tested, and the growth [1] was -15.1% (active), the growth [2] was 13.2% and the growth [3] was 51.6%. For the same compound, the growth [4] was 38.6%, the growth [5] was 61.7% and the growth [6] was 16.3%. For the same compound, the growth [7] was 10.1%, the growth [8] was 10.4% and the growth [9] was 48.3%. For the same compound, the growth [10] was 23.3%, the growth [11] was 60.3% and the growth [12] was -76.6% (active). For the same compound, the growth [13] was -78.2% (active), the growth [14] was -75.4% (active) and the growth [15] was 11.6%. For the same compound, the growth [16] was -86.7% (active) and the growth [17] was 8.88% (active).

`COc1cc(/C=C/C(=O)c2c(C)nc3ccccc3c2/C=C/c2ccccc2)cc(OC)c1OC` was tested, and the growth [1] was -27.3% (active), the growth [2] was 11.6% and the growth [3] was 7.55% (active). The growth [4] was 40.8%, the growth [5] was 59.3% and the growth [6] was 2.87% (active). For the same compound, the growth [7] was -35.9% (active), the growth [8] was 24.7% and the growth [9] was 8.09% (active). The growth [10] was 13.3%, the growth [11] was 6.8% (active) and the growth [12] was 3.78% (active). The growth [13] was 0.233% (active), the growth [14] was 13.7% and the growth [15] was -81.8% (active). For the same compound, the growth [16] was 6.52% (active) and the growth [17] was -5.07% (active).

Work on `CCn1c(Cc2ccccc2Nc2c(Cl)cccc2Cl)nnc1SCC(=O)NN1C(=O)/C(=C/c2cccc(OC)c2OC)SC1=S` yielded a growth [1] of 94.3%, a growth [2] of 99% and a growth [3] of 99.2%. It also gave a growth [4] of 94.2%, a growth [5] of 107% and a growth [6] of 99%. For the same compound, the growth [7] was 108%, the growth [8] was 94.7% and the growth [9] was 104%. The growth [10] was 86%, the growth [11] was 109% and the growth [12] was 103%. The growth [13] was 106%, the growth [14] was 99.1% and the growth [15] was 109%. It also gave a growth [16] of 115% and a growth [17] of 102%.
